Values joined by “and” are separate entries in the source; they are usually repeats but may differ in a detail not shown here. Equal entries are not always repeated. Some of the results follow. Active and inactive are the calls of the source. No stated cut-off is given here; in the data, active means inhibition above about 32%; inactive means the rest.
Each molecule was assayed on Botulinum neurotoxin type A light chain protease (Clostridium botulinum A str. ATCC 3502) (assay: inhibition of botulinum toxin A LC protease – biochemical, flow cytometry, cherry pick 1, confirmation (AID 602139)). Settings: multiplex microsphere protease assay, at 10 µM, active compounds read high.

SMILES | inhibition
Cc1ccc(C(=O)COc2cccc(NC(=O)c3ccco3)c2)cc1 | -0.4% (inactive)
Nc1ccccc1Sc1cc(Cl)nnc1Cl | -0.2% (inactive)
Cc1cc(S(=O)(=O)NC2CCCC2)ccc1-n1cnnn1 | 0.3% (inactive)
Clc1ccc(-c2ncc3ccccn23)c(Cl)c1 | 2.4% (inactive)
CN1CCN(c2ccc(NC(=O)c3ccccc3)cc2)CC1 | 1.8% (inactive)
COc1ccc(N(CC(=O)NCCSCc2cccc(Cl)c2)S(C)(=O)=O)cc1 | 1% (inactive)
Cc1ccccc1NC(=O)c1cc(S(=O)(=O)Nc2cccc(C(=O)O)c2)ccc1Cl | -1.4% (inactive)
COc1ccccc1-n1c(-c2cc(-c3ccco3)[nH]n2)n[nH]c1=S | 1.5% (inactive)
O=C(O)c1cc(S(=O)(=O)NC2CCCc3ccccc32)ccc1O (configuration not stated) | 0.7% (inactive)
CC(=O)c1cccc(NC(=O)N2CCCC2C(=O)NCCc2ccccc2)c1 (configuration not stated) | 1.9% (inactive)
CC(C)Cc1nnc(NC(=O)CCC(=O)Nc2ccc3cn[nH]c3c2)s1 | -0.8% (inactive)
CCN1CCN(C(C(=O)NC2CCCC2)c2cc3c(cc2[N+](=O)[O-])OCO3)CC1 (configuration not stated) | -0.8% (inactive)
CCCSc1nc2sc3c(c2c(=O)n1-c1ccc(OC)cc1)CCN(C)C3 | 1.8% (inactive)
CN(C(=O)c1ccccn1)c1nnc(-c2ccccn2)s1 | -1.1% (inactive)
COc1ccc(C2CC(c3cccs3)=NN2c2nc(C)c(C(C)=O)s2)cc1OC (configuration not stated) | 33.8% (active) and 32.3% (active)
CCCN1C2CCCC1CC(NC(=O)c1cccc(OC)c1)C2 (configuration not stated) | 0.4% (inactive)
COCc1cc(=O)[nH]c(SC)n1 | 0.2% (inactive)
COc1ccc(Br)cc1CNCCc1cccc(Cl)c1 | 1.5% (inactive)
COc1cc(C(=O)NCc2ccc3c(c2)cc(C)n3C)cc(OC)c1OC | -0.1% (inactive)
CC1CCc2c(sc3nc4n(c(=O)c23)CCS4)C1 (configuration not stated) | 0.4% (inactive)
COc1ccc(NS(=O)(=O)c2cc(C(=O)Nc3ccccc3C(=O)O)ccc2C)cc1 | 0.6% (inactive)
Cc1ccc2[nH]cc(CCNC(=O)C3CCCCC3)c2c1 | -0.1% (inactive)

From PubChem BioAssay AID602139 (NMMLSC, 2011)
